Results published in PubChem BioAssay (NCATS).
Results filed as inconclusive are left out. A call without a number means that no potency is given here. Calls of active or inactive are those of the source. Calls follow the shape of the dose curve; as a rule, active = well fitted inhibition curve with a large enough effect; inconclusive = small, poorly fitted or top-dose-only effect; inactive = flat fitted curve, though single readings scatter.

Each molecule was assayed against Calcium and integrin-binding protein 1 (Homo sapiens) (UniProt Q99828) (assay: Primary qHTS for Identification of Calcium Integrin Binding Protein 1 (CIB1) Competitor (AID 1508620; also: top concentration of the series differs between compounds)). Conditions: CIB1-GST / FITC-alphaIIb peptide fluorescence polarization; series mostly up to 57.7 µM.
Chain of Calcium and integrin-binding protein 1 (Homo sapiens) (Q99828 whole entry, looked up): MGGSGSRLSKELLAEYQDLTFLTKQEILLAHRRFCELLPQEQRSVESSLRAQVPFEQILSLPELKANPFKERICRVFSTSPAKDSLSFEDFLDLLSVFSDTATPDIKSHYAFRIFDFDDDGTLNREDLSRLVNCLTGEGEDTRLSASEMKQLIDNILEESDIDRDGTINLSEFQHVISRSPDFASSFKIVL
Outline: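 Fluorescence polarization competition: GST-tagged CIB1 (1 uM final) preincubated with compound 15 min at room temperature, then FITC-labelled alphaIIb peptide (100 nM final) added. After 15 min at room temperature, polarization read at Ex 480/Em 540.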
In the case of `O=C(C1OC1/C=C/c1ccc2c(c1)OCO2)N1CCCCC1` (stereo unspecified), the Potency is reported as “inactive”.
In the case of `CC1=C2CC(O)(C(C)(C)O)C(O[C@@H]3O[C@H](CO)[C@@H](O)[C@H](O)[C@H]3O)CC(C)C2CC1=O` (stereo partly specified), the Potency is reported as “inactive”.
In the case of `C#CCCCn1cc(-c2cccc3c2N[C@@H](C)CC(=O)N3)cn1`, the Potency is reported as “inactive”.
With `CC1=C2C(=O)C=C(CO)C2[C@H]2OC(=O)[C@H](C)[C@@H]2[C@@H](OC(=O)Cc2ccc(O)cc2)C1` (stereo partly specified) the Potency was “inactive”.
`COc1cc(/C=C/C(=O)O)ccc1O[C@@H]1O[C@H](CO)[C@@H](O)[C@H](O)[C@H]1O[C@@H]1OC[C@](O)(CO)[C@H]1O` was tested, and the Potency was “inactive”.
In the case of `CC(=O)O[C@@H]1[C@H](O[C@@H]2OC[C@](O)(CO)[C@H]2O)[C@@H](O[C@@H]2O[C@@H](C)[C@H](O)[C@@H](O[C@@H]3O[C@H](CO)[C@@H](O)[C@H](O)[C@H]3O)[C@H]2O)[C@H](OC(=O)[C@]23CCC(C)(C)C[C@H]2C2=CCC4[C@@]5(C)C[C@H](O)[C@H](O[C@@H]6O[C@H](C(=O)O)[C@@H](O)[C@H](O)[C@H]6O)[C@@](C)(C(=O)O)C5CC[C@@]4(C)[C@]2(C)CC3)O[C@@H]1C` (stereo partly specified), the activity change, negative = inhibition is reported as 4.9% [at 12.4 µM] (inactive).
`COc1c(-c2ccc(O)cc2)cc(OC)c2c1oc1cc(O)c(OC3OC(CO)C(O)C3O)cc12` (stereo unspecified) was tested, and the Potency was “inactive”.
For `CC(C)=CCC[C@](C)(O[C@@H]1O[C@H](CO)[C@@H](O)[C@H](O)[C@H]1O)[C@H]1CC[C@]2(C)[C@@H]1[C@H](O)CC1[C@@]3(C)CC[C@H](O)C(C)(C)C3[C@@H](O[C@@H]3O[C@H](CO)[C@@H](O)[C@H](O)[C@H]3O[C@@H]3O[C@@H](C)[C@H](O)[C@@H](O)[C@H]3O)C[C@]12C` (stereo partly specified), the Potency was “inactive”.
With `CC(C)C(NC(=O)c1ccc(O)cc1)C(=O)N1CCCC1C(=O)Nc1c(O)cccc1C(=O)O` (stereo unspecified) the Potency was “inactive”.
For `C=C1[C@H](OC(C)=O)[C@H]2[C@@H](OC(=O)c3ccccc3)[C@@H](C)C[C@]2(O)[C@@H](OC(C)=O)[C@H](C)/C=C/C(C)(C)C(=O)[C@H](OC(C)=O)[C@H]1OC(C)=O`, the Potency was “inactive”.
For `COc1cc(CO)cc(OC)c1O[C@@H]1O[C@H](CO)[C@@H](O)[C@H](O)[C@H]1O`, the Potency was “inactive”.
In the case of `C=CC(C)(CCC=C(C)C)O[C@@H]1O[C@H](CO)[C@@H](O)[C@H](O)[C@H]1O` (stereo partly specified), the Potency is reported as “inactive”.
`CC1(C)CC[C@]2(C(=O)O)CC[C@]3(C)C(=CCC4[C@@]5(C)C[C@@H](O)[C@H](O)[C@](C)(CO)C5CC[C@]43C)[C@@H]2[C@@H]1O` (stereo partly specified) was tested, and the Potency was “inactive”.
For `CC(=O)c1[nH]cc(CCC(=O)O)c1CC(=O)O`, the Potency was “inactive”.
In the case of `COC(=O)C1=COC(OC2OC(CO)C(O)C(O)C2O)C2C(C)C(OC(C)=O)C(OC(=O)c3ccccc3)C12` (stereo unspecified), the Potency is reported as “inactive”.
`CC1=C(CCC(C)O[C@@H]2O[C@H](CO)[C@@H](O)[C@H](O)[C@H]2O)C(C)(C)CC(O)C1` (stereo partly specified) was tested, and the Potency was “inactive”.
`COC(=O)C1=COC(O[C@@H]2O[C@H](COC(=O)/C=C/c3ccc(O)cc3)[C@@H](O)[C@H](O)[C@H]2O)C2C(CO)=CCC12` (stereo partly specified) was tested, and the Potency was “inactive”.
In the case of `CC(C)(CC(=O)N1CCCC1)NCC(=O)N1C[C@@H](F)C[C@H]1C#N`, the Potency is reported as “inactive”.
For `C/C(=C\C(=O)C[C@@]12C(=O)O[C@]3(C)CC[C@H]1C[C@H]23)C(N)=O`, the Potency was “inactive”.
`C[C@H]1/C=C/C=C/C=C/C=C/C=C/[C@@H](O)[C@H](C(=O)O)[C@H](O)C[C@H](O)CCC[C@H](O)C[C@H](O)C[C@H](O)[C@@H](C)C(=O)O[C@@H]1C` was tested, and the Potency was “inactive”.
`C[C@@H]1CCC2C(C)(C)[C@H](O)[C@H](O)C[C@]2(C)[C@@]12Cc1c(O)cc3c(c1O2)CN(CCCC(=O)O)C3=O` (stereo partly specified) was tested, and the Potency was “inactive”.
In the case of `C=C1CCC2(C(=O)OC3OC(CO)C(O)C(O)C3O)CCC3(C)C(=CCC4C5(C)CCC(OC6OC(CO)C(OC7OC(C)C(O)C(O)C7O)C(OC7OCC(O)C(O)C7O)C6O)C(C)(C)C5CCC43C)C2C1` (stereo unspecified), the Potency is reported as “inactive”.
`C[C@H]1CC[C@@]2(OC1)O[C@H]1CC3C4CC[C@H]5C[C@@H](O)CC[C@]5(C)C4CC(=O)[C@]3(C)[C@H]1[C@@H]2C` (stereo partly specified) was tested, and the Potency was “inactive”.
With `COC(=O)CCC1(C)C(C(C)(C)O)C(O)CC2(C)Oc3c(C)c4c(c(OC)c3CC21)C(=O)OC4` (stereo unspecified) the Potency was “inactive”.
For `CC1=C(C(=O)OC2OC(COC3OC(CO)C(O)C(O)C3O)C(O)C(O)C2O)C(C)(C)CCC1` (stereo unspecified), the Potency was “inactive”.
In the case of `CC(=O)[C@@H]1C[C@H](C(C)(C)O[C@@H]2O[C@H](CO)[C@@H](O)[C@H](O)[C@H]2O)CC[C@@]2(CO)OC(=O)C[C@@H]12`, the Potency is reported as “inactive”.
For `CC(C)C[C@H](NC(=O)[C@@H]1O[C@H]1C(=O)O)C(=O)NCCCCN=C(N)N`, the Potency was “inactive”.
`C[C@H]1CC(=O)C2=C(C1)C(O)C(O)[C@@]1(O)[C@H]2C(=O)c2cccc(O)c2[C@@H]1O` (stereo partly specified) was tested, and the Potency was “inactive”.
With `C=C(C(=O)O)[C@@H]1CC[C@@]2(C)CC[C@@H](O)C(=C)C2C1` (stereo partly specified) the Potency was “inactive”.
With `CC1CCC2(C(=O)O)CCC3(C)C(=CCC4C5(C)CCC(O)C(C)(C(=O)O)C5CCC43C)C2C1(C)O` (stereo unspecified) the Potency was “inactive”.
`C[C@@H]1O[C@@H](OC2C(O[C@H]3[C@H](O[C@H]4CC[C@@]5(C)C(CC[C@]6(C)C5CC=C5C7CC(C)(C)CC(O)[C@]7(C)CC[C@]56C)C4(C)C)O[C@H](C(=O)O)[C@@H](O)[C@@H]3O)OC(CO)C(O)C2O)[C@H](O)[C@H](O)[C@H]1O` (stereo partly specified) was tested, and the Potency was “inactive”.
